High-throughput results as filed in PubChem BioAssay.
IMPase Li cell – IMPase inhibition in cells with lithium potentiation; Potency, µM (titrated, usually from 59.4 µM), inactives show top-dose activity, negative = IMPase inhibition, actives largely listed as inhibitors; AID 1457; CHO-M1 cells, IP1 TR-FRET (IP-One), carbachol + lithium; 210,000 compounds, 0.35% hits;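 note: IP1 builds up when IMPase is blocked and the TR-FRET signal falls; potency is the fitted concentration of half-maximal effect; plate controls were basal vehicle for no effect and high inhibitor control for full effect; nearly all actives have a fitted effect of over 50% in size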
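Lithium-sensitised IP1 accumulation assay; M1-expressing CHO cells treated 30 min at 37C with compound. Competitive antibody detection by time-resolved FRET followed a 10 min room-temperature lysis step.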
IMPase cell inh – membrane-permeable compound that blocks inositol monophosphatase; 120,000 tested, under 10 active; AID 901; CHO-M1 cells, IP1 accumulation, HTRF TR-FRET ratio; P97697; inhibition (IP1 accumulation), % at 46.1 µM; active = well fitted curve in the direction sought with a large enough effect in the signal ratio, not every such curve was filed as active; inconclusive = small, poorly fitted or top-dose-only effect, or a change in a side signal; inactive = no such curve, though single readings can be large or run the other way; the % refers to the signal ratio;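 note: cells stimulated with carbachol in lithium chloride buffer; plate controls were DMSO basal wells for no effect and reference inhibitor wells for full effect; higher means more IMPase inhibition seen as more IP1 and lower FRET ratio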
Target sequence (P97697 whole entry, looked up): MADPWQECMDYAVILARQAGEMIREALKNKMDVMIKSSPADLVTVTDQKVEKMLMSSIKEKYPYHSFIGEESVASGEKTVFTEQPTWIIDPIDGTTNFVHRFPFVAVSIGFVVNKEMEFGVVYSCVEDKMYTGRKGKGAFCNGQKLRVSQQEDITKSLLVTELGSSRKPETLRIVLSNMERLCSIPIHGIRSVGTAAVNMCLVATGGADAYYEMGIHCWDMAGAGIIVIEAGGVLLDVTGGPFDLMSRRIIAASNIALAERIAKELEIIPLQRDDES
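The IP-One HTRF competitive assay in carbachol-stimulated CHO-M1 cells quantifies cellular IP1. Compounds spanned up to 46 uM final, and activity is expressed as AC50 from concentration-response fits of the ratio and donor data.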
NPSR antagonist – neuropeptide S receptor (human) antagonism, cAMP; Q6W5P4; CHO-NPSR cells, cAMP TR-FRET, antagonist mode; Potency, µM (titrated, usually from 38.3 µM), for inactives: at the highest dose activity change, negative = inhibition, most hits filed as inhibitors; 220,000 compounds, 1% hits; note: potency is the fitted concentration of half-maximal effect; nearly all actives have a fitted effect of over 50% in size
Target sequence (Q6W5P4 whole entry, looked up): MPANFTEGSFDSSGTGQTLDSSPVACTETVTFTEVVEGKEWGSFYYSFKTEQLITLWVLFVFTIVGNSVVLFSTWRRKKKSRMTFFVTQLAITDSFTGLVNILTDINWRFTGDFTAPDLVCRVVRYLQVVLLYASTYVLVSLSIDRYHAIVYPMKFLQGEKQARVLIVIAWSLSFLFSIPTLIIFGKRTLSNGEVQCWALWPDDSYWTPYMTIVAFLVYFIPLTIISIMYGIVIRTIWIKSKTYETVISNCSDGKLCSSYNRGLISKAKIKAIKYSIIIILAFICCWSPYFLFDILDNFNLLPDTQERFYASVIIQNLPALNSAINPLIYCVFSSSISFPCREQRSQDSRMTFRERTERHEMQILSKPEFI
* = called active by the depositor; [ ] = another dose, or the depositor's remark. Shown is part of a subset that was picked to be rich in hits. Unless noted, calls come from the whole dose curve; as a rule, active = well fitted curve in the direction sought with a large enough effect; inconclusive = small, poorly fitted or top-dose-only effect, or another doubt; inactive = no such curve, though single readings can be large; an effect the other way counts as inactive or inconclusive. Unless noted, % is set by controls: 0 for no effect and ±100 for the full control effect.

CC(C)(C)OC(=O)COc1cc(O)c2c(=O)cc(-c3ccccc3)oc2c1 was read as IMPase cell inh -10 and NPSR antagonist -28%[46.1 µM].
Screening COCCn1c(=NC(=O)c2nc3ccccc3s2)sc2cc(S(C)(=O)=O)ccc21 returned IMPase Li cell 22µM*, IMPase cell inh 12 and NPSR antagonist inconclusive.
For CC(C)OP(=O)(OC(C)C)C(O)c1cccc([N+](=O)[O-])c1 (centres undefined) the results were NPSR antagonist 14%.
O=[N+]([O-])c1ccc2nc(-c3ccncc3)[nH]c2c1 was read as NPSR antagonist 8%.
For O=C(O)c1cc(-c2ccccc2)nc2ccccc12 the results were IMPase Li cell -11% and NPSR antagonist -13%.
Screening COc1cccc(-c2nc(-c3ccc(NC(=O)Cc4ccccc4OC)cc3)no2)c1 returned IMPase Li cell 23%[38.3 µM], IMPase cell inh 9 and NPSR antagonist -17%[46.1 µM].
C=CCn1c(NC(=O)c2ccco2)c(S(=O)(=O)c2ccccc2)c2nc3ccccc3nc21 was read as IMPase Li cell -30%[38.3 µM], IMPase cell inh -24 and NPSR antagonist -10%[46.1 µM].
For COc1ccc(S(=O)(=O)NCC2CCCN(C(=O)CC3CCCC3)C2)cc1 (centres undefined) the results were IMPase Li cell 5% and NPSR antagonist 3%.
COCCCn1c(=S)[nH]c2c(sc3ccccc32)c1=O was read as IMPase Li cell 10µM* and NPSR antagonist -42%.
O=C(C1=C(O)C(=O)N(Cc2ccco2)C1c1cccs1)c1cccs1 (centres undefined) was read as IMPase Li cell -26% and NPSR antagonist -14%.
`CCOC(=O)c1c(-c2ccc(C)cc2)csc1NC(=O)c1cc2ccccc2oc1=O` gave IMPase Li cell 18%[38.3 µM], IMPase cell inh 4 and NPSR antagonist 10µM*.
Screening Oc1c(Br)cc(C=Nc2ccc3nc(-c4ccccc4)[nH]c3c2)c(O)c1Br returned IMPase Li cell inconclusive and NPSR antagonist 10µM*.
Screening COc1ccc(N(C(=O)Cc2cccs2)C(C(=O)NC2CCCCC2)c2cccn2C)cc1OC (centres undefined) returned IMPase Li cell 2% and NPSR antagonist -26%[46.1 µM].
`Cc1ccccc1OCC(=O)N(CC(C)C)c1c(N)n(CC(C)C)c(=O)[nH]c1=O` gave NPSR antagonist -11%.
Cc1cccn2c(=O)c3cc(C(=O)N4CCN(C(=O)c5ccco5)CC4)n(C)c3nc12 was read as IMPase Li cell -8%[38.3 µM], IMPase cell inh -6 and NPSR antagonist -2%[46.1 µM].
O=C(NCc1cccnc1)c1ccc(-c2ccc(Cl)cc2)o1 was read as IMPase Li cell 0% and NPSR antagonist -17%.
For CCN1CCC(O)([C@H](C(=O)O)c2ccccc2)CC1 the results were IMPase Li cell -2%.
`COc1ccc(C(=O)Nc2sc3c(c2C#N)CCN(C(C)=O)C3)cc1` gave IMPase Li cell 10% and NPSR antagonist 1%.
Screening CCC1(C)Cc2nc3[nH]c(=S)n(-c4ccc(C)cc4)c(=O)c3cc2CO1 (centres undefined) returned IMPase Li cell 8.9µM*, IMPase cell inh 8 and NPSR antagonist -28%.
FC(F)(F)c1cc(C(F)(F)F)c2ccc(N3CCN(c4ccc(Cl)cc4)CC3)nc2n1 was read as IMPase Li cell 21%[38.3 µM], IMPase cell inh -2 and NPSR antagonist 0%[46.1 µM].
O=C1NC(=O)c2cc(Nc3ccccc3)c(Nc3ccccc3)cc21 was read as IMPase Li cell 20%, IMPase cell inh 12 and NPSR antagonist 13µM*.
Screening Cc1c(/C(O)=C2/C(=O)C(=O)N(Cc3cccnc3)C2c2cccs2)cnn1-c1ccccc1 (centres undefined) returned IMPase Li cell 7.1µM*, IMPase cell inh inconclusive and NPSR antagonist 3%[46.1 µM].
For O=C(O)c1ccccc1CN1CCC[C@@H](C(=O)O)C1 the results were IMPase Li cell 8%.
CS(=O)(=O)Nc1nc2n(n1)C(c1ccccc1)CC(c1ccccc1)N2 (centres undefined) was read as NPSR antagonist 0%.
Screening Cc1ccccc1-c1cncnc1Nc1ccc(F)cc1 returned IMPase Li cell 3%.
For COc1cc2c(cc1OC)C(c1ccc(-c3ccc(Cl)cc3Cl)o1)=NCC2 the results were IMPase Li cell 12%[38.3 µM], IMPase cell inh 11 and NPSR antagonist 7.9µM*.
Screening COc1ccc(NC(=O)c2cc(-c3ccco3)on2)cc1 returned IMPase Li cell -15% and NPSR antagonist 4%.
Screening CN(C)c1ccc(C2C=C(c3ccccc3)Nc3nnnn32)cc1 (centres undefined) returned IMPase cell inh 6.
`O=C(Oc1cccc2cccnc12)c1ccco1` gave IMPase Li cell 0%, IMPase cell inh -6 and NPSR antagonist -5%[46.1 µM].
For O=c1[nH]ncc2c3ccccc3n(Cc3ccccc3F)c12 the results were IMPase Li cell 10µM*, IMPase cell inh -7 and NPSR antagonist -3%[46.1 µM].
For COc1ccc(NC(=O)/C(Cl)=C(/Cl)S(=O)Cc2ccc(Cl)cc2)cn1 (centres undefined) the results were IMPase Li cell 29% and NPSR antagonist 7.9µM*.
Screening CS(=O)(=O)c1ccc2nc(NC(=O)c3ccc(NS(=O)(=O)c4ccc(F)c(F)c4)cc3)sc2c1 returned NPSR antagonist -55%.
Screening CC(=O)Nc1cccc(NC(=O)c2cc(-c3cccnc3)nc3ccc(Br)cc23)c1 returned IMPase Li cell 11µM*, IMPase cell inh -20 and NPSR antagonist -14%[46.1 µM].
Screening CC1=C(c2ccccc2)C(=S)NC(C)(C)C1 returned NPSR antagonist -45%.
`Cc1ccc(C2C3=C(CC(C)(C)CC3=O)N=C3c4ccccc4C(=O)C32)cc1` (centres undefined) gave IMPase Li cell 17% and NPSR antagonist -49%.
Screening N#CCCN1CCN(C2=NC(=O)C(=C3CCCCC3)S2)CC1 returned IMPase Li cell -19%[38.3 µM], IMPase cell inh -4 and NPSR antagonist 20µM*.
For CC1CCN(CCCn2c(=S)[nH]c3c(sc4ccccc43)c2=O)CC1 the results were IMPase Li cell -19% and NPSR antagonist -21%.
`O=Cc1ccc(Cl)cc1` gave IMPase Li cell 4%.
O=C1C(Nc2ccccc2)=C/C(=N/S(=O)(=O)c2cccs2)c2ccccc21 was read as IMPase Li cell 24% and NPSR antagonist -55%.
`CN(C)C=Nc1ccc2nn(-c3ccccc3)nc2c1` gave IMPase Li cell 13µM*, IMPase cell inh -24 and NPSR antagonist 3%[46.1 µM].
Screening CCc1nnc(NC(=O)c2ccc3ccccc3n2)s1 returned IMPase Li cell 28% and NPSR antagonist -44%.
`N[C@@H](C(=O)O)c1ccc(C(=O)O)cc1` gave IMPase Li cell 23% and IMPase cell inh inconclusive.
Cn1cc(CNC(=O)c2cc(-c3ccccc3)nc3ccc(Br)cc23)cn1 was read as IMPase Li cell 11µM* and NPSR antagonist -52%.
Screening COc1ccc(NC(=O)CCl)cn1 returned NPSR antagonist -7%.
For CC(C)c1ccc(/C(C(=O)O)=C(\O)C(=O)O)cc1 the results were IMPase Li cell -7%.
COc1ccc(NC(=O)CSc2nc(-c3cc(OC)c(OC)c(OC)c3)[nH]c2-c2ccc(F)cc2)cc1 was read as IMPase cell inh 28.
For Cn1nc(-c2ccccn2)nc2c(=O)n(C)c(=O)nc1-2 the results were NPSR antagonist 2.5µM*.
